Assay results reported in PubChem BioAssay AID1159580 (chemical genetic matrix, 2015).
Values joined by “and” are separate entries in the source; they are usually repeats but may differ in a detail not shown here. Equal entries are not always repeated. Out of some 5,500 compounds screened, about 2,000 (36%) were called active. Inconclusive results (about 18%) are left out. No stated cut-off is given here; in the data, active means normalized growth mostly below about 0.91 (no sharp cut-off); inconclusive means no clear call, values can overlap the other calls; inactive means mostly above about 0.92. The list shows a part of the results.

Experiment: chemical genetic growth profiling, strain panel (AID 1159580);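 further: tested at 20 µM; growth read once vehicle control cultures reached saturation at 30 °C; 1 = growth at the plate median or of vehicle wells; lower values mean less growth of the strain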
Details: S. cerevisiae deletion strains, growth OD

Measured: normalized growth

CCCN(CCC)S(=O)(=O)c1ccc(C(=O)O)cc1
inactive: locus YAL013W, strain DEP1, active compounds read low 0.992 | locus YAL021C, strain ccr4, active compounds read low 0.998 | locus YAL026C, strain drs2, active compounds read low 0.999 | locus YAL030W, strain snc1, active compounds read low 0.992 | locus YBL061C, strain skt5, active compounds read low 0.991 | locus YBR009C, strain hhf1, active compounds read low 0.997 | locus YBR021W, strain FUR4, active compounds read low 0.945 | locus YBR023C, strain chs3, active compounds read low 0.994 | locus YBR171W, strain sec66, active compounds read low 0.968 | locus YBR229C, strain ROT2, active compounds read low 1 | locus YBR231C, strain swc5, active compounds read low 0.955 | locus YBR279W, strain paf1, active compounds read low 0.996 | locus YCL011C, strain gbp2, active compounds read low 1 | locus YCL016C, strain dcc1, active compounds read low 1 | locus YCL029C, strain bik1, active compounds read low 1.02 | locus YCL069W, strain vba3, active compounds read low 0.981 | locus YCR088W, strain abp1, active compounds read low 0.993 | locus YDL005C, strain med2, active compounds read low 0.987 | locus YDL035C, strain GPR1, active compounds read low 0.998 | locus YDL040C, strain nat1, active compounds read low 0.99 | locus YDL074C, strain BRE1, active compounds read low 0.998 | locus YDL101C, strain DUN1, active compounds read low 1.01 | locus YDL134C, strain PPH21, active compounds read low 1 | locus YDL185W, strain tfp1, active compounds read low 1.01 | locus YDL192W, strain arf1, active compounds read low 1.01 | locus YDR001C, strain nth1, active compounds read low 0.987 | locus YDR069C, strain doa4, active compounds read low 0.987 | locus YDR101C, strain arx1, active compounds read low 1 | locus YDR137W, strain rgp1, active compounds read low 1.01 | locus YDR150W, strain NUM1, active compounds read low 0.998 | locus YDR159W, strain sac3, active compounds read low 1 | locus YDR162C, strain NBP2, active compounds read low 0.999 | locus YDR195W, strain ref2 0.933 | locus YDR297W, strain sur2, active compounds read low 0.998 | locus YDR318W, strain mcm21, active compounds read low 1.02 | locus YDR334W, strain swr1, active compounds read low 0.997 | locus YDR335W, strain msn5, active compounds read low 0.992 | locus YDR388W, active compounds read low 1.01 | locus YDR392W, strain spt3, active compounds read low 1.01 | locus YDR502C, strain sam2, active compounds read low 1.02 | locus YEL003W, strain gim4, active compounds read low 0.99 | locus YEL037C, strain rad23, active compounds read low 0.993 | locus YEL061C, strain CIN8 (second series), active compounds read low 0.982 | locus YEL061C, strain CIN8, active compounds read low 1 | locus YER015W, strain faa2, active compounds read low 0.999 | locus YER016W, strain bim1, active compounds read low 0.994 | locus YER110C, active compounds read low 1.01 | locus YER111C, strain swi4, active compounds read low 0.979 | locus YER155C, strain BEM2 (second series), active compounds read low 0.978 | locus YER155C, strain BEM2, active compounds read low 1.01 | locus YER167W, strain BCK2, active compounds read low 1 | locus YFR010W, strain ubp6, active compounds read low 0.983 | locus YGL078C, strain dbp3, active compounds read low 1.01 | locus YGL086W, strain mad1, active compounds read low 1 | locus YGL167C, strain pmr1, active compounds read low 0.991 | locus YGL173C, strain kem1, active compounds read low 0.976 | locus YGL227W, strain vid30, active compounds read low 0.988 | locus YGL240W, strain doc1, active compounds read low 0.976 | locus YGL248W, strain PDE1, active compounds read low 1 | locus YGL253W, strain hxk2, active compounds read low 1 | locus YGR078C, strain PAC10, active compounds read low 0.967 | locus YGR135W, strain pre9, active compounds read low 1.03 | locus YGR229C, strain SMI1, active compounds read low 0.982 | locus YGR252W, strain gcn5, active compounds read low 1 | locus YHR013C, strain ard1, active compounds read low 0.986 | locus YHR027C, strain rpn1, active compounds read low 0.999 | locus YHR030C, strain SLT2, active compounds read low 1 and 1.02 | locus YHR079C, strain IRE1 (second series), active compounds read low 1.01 | locus YHR079C, strain IRE1, active compounds read low 1.01 | locus YHR094C, strain hxt1, active compounds read low 1.01 | locus YHR129C, strain ARP1, active compounds read low 1.01 | locus YHR142W, strain chs7, active compounds read low 1 | locus YHR200W, strain rpn10, active compounds read low 1.01 | locus YIL066C, strain RNR3, active compounds read low 0.996 | locus YIL073C, strain SPO22, active compounds read low 1.08 | locus YIL125W, strain kgd1, active compounds read low 1.01 | locus YIR030C, strain dcg1, active compounds read low 1 | locus YJL092W, strain hpr5, active compounds read low 0.981 | locus YJL095W, strain BCK1 (second series), active compounds read low 0.995 | locus YJL095W, strain BCK1, active compounds read low 1.02 | locus YJL115W, strain asf1, active compounds read low 0.989 | locus YJL129C, strain trk1, active compounds read low 0.99 | locus YJL134W, strain LCB3, active compounds read low 0.997 | locus YJL154C, strain vps35, active compounds read low 0.99 | locus YJL164C, strain tpk1, active compounds read low 1.01 | locus YJL166W, strain qcr8, active compounds read low 0.966 | locus YJL168C, strain set2, active compounds read low 1 | locus YJL187C, strain SWE1 (second series), active compounds read low 1.01 | locus YJL187C, strain SWE1, active compounds read low 0.991 | locus YJR043C, strain POL32, active compounds read low 1 | locus YJR066W, strain TOR1, active compounds read low 0.965
